Source: PubChem BioAssay AID1903 (Southern Research Specialized Biocontainment Screening …, 2009)
Screen size: about 310,000 compounds; about 1,200 (0.39%) were called active. No rule for the calls is given here. The list is a sample of the results. Entries with a potency or affinity are not part of this list.

Molecular target: Large T antigen (Simian virus 40) (UniProt P03070)
Assay: TAg ATPase/helicase activity blockers – biochemical (AID 1903)
Conditions: SV40 large T antigen ATPase/helicase inhibition assay; at 20 µM; active compounds read high

Chain of Large T antigen (Simian virus 40) (P03070 whole entry, looked up): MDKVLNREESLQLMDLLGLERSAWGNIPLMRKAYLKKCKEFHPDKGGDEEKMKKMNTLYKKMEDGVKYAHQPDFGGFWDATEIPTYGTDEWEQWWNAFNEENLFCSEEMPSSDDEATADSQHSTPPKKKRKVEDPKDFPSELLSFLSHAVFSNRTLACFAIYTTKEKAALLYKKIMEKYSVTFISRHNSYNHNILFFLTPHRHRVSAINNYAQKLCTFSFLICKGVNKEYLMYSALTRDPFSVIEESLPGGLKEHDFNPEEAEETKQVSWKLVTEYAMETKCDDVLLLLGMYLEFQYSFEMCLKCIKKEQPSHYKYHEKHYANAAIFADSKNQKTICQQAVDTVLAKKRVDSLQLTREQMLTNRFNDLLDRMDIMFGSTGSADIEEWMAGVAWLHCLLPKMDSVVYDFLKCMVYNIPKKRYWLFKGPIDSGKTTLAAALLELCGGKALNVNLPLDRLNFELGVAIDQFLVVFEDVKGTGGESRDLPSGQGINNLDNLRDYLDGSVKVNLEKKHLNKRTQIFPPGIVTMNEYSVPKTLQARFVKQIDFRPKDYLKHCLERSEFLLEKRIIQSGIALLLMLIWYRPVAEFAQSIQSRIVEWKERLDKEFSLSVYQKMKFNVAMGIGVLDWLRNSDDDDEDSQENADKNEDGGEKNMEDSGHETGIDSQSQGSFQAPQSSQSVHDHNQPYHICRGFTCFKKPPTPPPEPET

inhibition, inactive:
O=C(CCc1c[nH]c2ccccc12)NC(Cc1c[nH]c2ccccc12)C(=O)O (stereo not given) 11.4%
CNC(=O)c1ccccc1Sc1ccccc1CO 10.3%
NNC(=O)c1ccccc1CO 3.38%
O=[N+]([O-])c1cccc(/C=N/N2CCN(c3ccccn3)CC2)c1 15.9%
COc1ccccc1CNC(=O)c1ccccc1C(=O)NC(CC(C)C)C(=O)NCc1ccccc1OC (stereo not given) 14%
COc1ccc2[nH]c3c(=O)n(CCCCCC(=O)NCCC(C)C)c(=S)[nH]c3c2c1 5.88%
CCCCNC(=O)CCCCn1c(=S)[nH]c2c([nH]c3ccc(OC)cc32)c1=O 9.54%
CCCNC(=O)CCCCn1c(=S)[nH]c2c([nH]c3ccc(OC)cc32)c1=O 10.7%
COc1ccc2[nH]c3c(=O)n(CCCCC(=O)NCCC(C)C)c(=S)[nH]c3c2c1 9.9%
CCc1nc2oc3ccccc3c(=O)c2c(=O)n1Cc1ccccc1 2.01%
Cn1ccnc1SCC(=O)c1cccc(Br)c1 23.2%
Cc1cc(C)c(NC(=O)COC(=O)CSc2ccc(Br)cc2C)c(C)c1 -2.91%
O=C(O)c1ccc(O)c(O)c1 8.73%
CC(=O)c1ccc(O)c(CO)c1 8.31%
O=C(CSc1nnc(Cn2c(=O)sc3ccccc32)n1-c1ccccc1)N1CCCCCC1 2.86%
COCCCNCCOCCOc1ccc(C)cc1[N+](=O)[O-] 0.35%
Cc1cccc(NC(=S)NNc2cccc(Cl)c2)c1 23.5%
CCOc1ccc(S(=O)(=O)N(CC)CC)cc1N -1.97%
CCOc1ccc(C(=O)c2ccc(OCC)c(N)c2)cc1N 3.54%
CN(C)c1ccc(NC(=O)CN2CCC(NC(=O)C3CCCCC3)CC2)cc1 28.2%
COc1ccc(C(=O)C2CCN(CC(=O)Nc3ccc(C)cc3)CC2)cc1 -0.7%
O=C(CN1CCC(C(=O)c2ccc(F)cc2)CC1)Nc1ccc(F)cc1 3.44%
Cc1ccc(NC(=O)CN2CCC(C(=O)c3ccc(F)cc3)CC2)cc1 11.8%
CC(=O)c1ccc(NC(=O)CN2CCC(C(=O)c3ccc(F)cc3)CC2)cc1 25.6%
O=C(CN1CCN(C2CCCCC2)CC1)Nc1ccc(Br)cc1 3.84%
COc1cccc(-c2ccc(NC(=O)C3CCCN(Cc4cnc(C)n4C)C3)cc2)c1 (stereo not given) 12.9%
Nc1nc(-c2ccccc2)c(-c2ccccc2)s1 22%
Nc1nc(-c2ccccc2)c(-c2ccc([N+](=O)[O-])cc2)s1 2.8%
O=C(Nc1cccc(S(=O)(=O)N2CCCC2)c1)c1cccnc1 8.88%
CCn1c(C)nc2cc(C(=O)NNC(=S)NC(=O)c3ccccc3)ccc21 22.4%
COc1ccc(C(=O)Nc2ccc(NC(=O)C3CC3)cn2)cc1 10.7%
N#C/C(=C\c1ccc(Sc2nc3ccccc3[nH]2)o1)c1ccccc1 13%
N#C/C(=C/c1ccc(Sc2nc3ccccc3[nH]2)o1)c1cccc(F)c1 0.21%
CC(C)N1C(=O)S/C(=C/c2ccc(Sc3nc4ccccc4[nH]3)o2)C1=O 7.29%
C=CCN1C(=O)S/C(=C/c2ccc(Sc3nc4ccccc4[nH]3)o2)C1=O 6.66%
N#C/C(=C/c1ccc(Sc2nc3ccccc3[nH]2)o1)c1cccc(Br)c1 -8.47%
CCN1C(=O)S/C(=C/c2ccc(Sc3nc4ccccc4[nH]3)o2)C1=O 10.6%
O=C(NCc1ccco1)/C(=C/c1ccc(F)cc1)NC(=O)c1ccccc1 5.2%
O=C(O)CC1(CC(=O)Nc2ccc3ccccc3n2)CCCCC1 10.8%
Cc1cccc(N=C2N=C(N)c3ccccc32)c1 0.797%
COc1ccc(-c2nc3ccccn3c2NC2CCCCC2)cc1SC1CCCCC1 9.08%
COc1ccc(-c2cn(Cc3ccc(C)cc3)nn2)cc1 5.41%
COCCOC(=O)C1=C(C)NC(=O)NC1c1cn(-c2ccccc2)nc1-c1cccs1 (stereo not given) 8.59%
Cc1cccc(Oc2ccccc2N)c1 -2.44%
CC(=O)Nc1ccc(NC(=O)Oc2ccccc2)cc1 16.2%
O=C(Nc1ccc(N2CCN(c3ccc(O)cc3)CC2)cc1)Oc1ccccc1 16.3%
O=C(CC1C(=O)NCCN1CC(c1ccccc1)c1ccccc1)NC1CC1 (stereo not given) 3.88%
OCC1(CCCc2ccccc2)CCN(C2CCC2)CC1 4.13%
O=C(COC(=O)C1=COCCO1)NCc1ccc(F)cc1 17.7%
Cc1ccccc1OCCC(=O)Nc1ccc(F)c(Cl)c1 7.2%
CCCCCCCCC1=NCCc2c1[nH]c1ccccc21 7.25%
Cc1cc(=O)[nH]c2cc(O)ccc12 12.9%
COc1cccc(C=Nc2ccccc2C(=O)Nc2ccccc2)c1O 1.08%
Nc1cc(-c2ccc(Cl)cc2)nn1S(=O)(=O)c1ccccc1 0.87%
CCc1ccc(NC(=O)/C(C#N)=C\c2ccc(OC)c(C(=O)O)c2)cc1 1.43%
N#C/C(=C\c1ccc(O)c(Br)c1)C(=O)NCc1ccccc1 12.1%
N#C/C(=C/c1ccc(N2CCCCC2)o1)C(=O)Nc1ccc(Cl)cc1 22.3%
COc1ccc(/C=C(/C#N)C(=O)Nc2ccccc2C)cc1C(=O)O 9.24%
COc1cc(/C=C(\C#N)C(=O)Nc2cccc3ncccc23)ccc1O 3.35%
N#C/C(=C/c1ccc(N2CCOCC2)o1)C(=O)Nc1ccccc1 8.94%
COc1ccc(/C=C(\C#N)C(=O)NCc2ccccc2)cc1O 8.17%
COc1ccc(/C=C(\C#N)C(=O)Nc2cccc3ncccc23)cc1OC 6.66%
CCOP(=O)(O)c1ccccc1OCCOCCOc1ccccc1P(=O)(O)OCC -4.92%
COc1ccc(Cl)cc1Nc1nc(-c2sc(NC(=O)c3ccccc3)nc2C)cs1 2.67%
CCOC(=O)Cn1c(=NC(=O)C(C)C)sc2c(C)cc(C)cc21 14%
CCCc1nnc(NC(=O)CCC(=O)N2CCCCC2CC)s1 (stereo not given) 6.09%
COc1ccc(/C=C(\C#N)C(=O)NC(C)c2ccccc2)cc1O (stereo not given) 4.31%
COc1cc(/C=C(\C#N)C(=O)NCCc2ccccc2)cc(OC)c1O 23.4%
O=C1NC(=S)N/C1=C\c1ccccc1OCc1ccc(C(=O)O)cc1 11.5%
CN1C(=O)S/C(=C\c2ccccc2OCc2ccc(C(=O)O)cc2)C1=O 10.5%
O=C(C(=O)N1CCCc2ccccc21)N1CCCc2ccccc21 -4.81%
N#C/C(=C\c1ccc(O)c(O)c1)C(=O)NCCCc1ccccc1 37.7%
CC(NC(=O)/C(C#N)=C/c1ccc(C(=O)O)cc1)c1ccccc1 (stereo not given) 2.43%
COc1cc(/C=C(\C#N)C(=O)N2CCc3ccccc32)ccc1O 57%
Cc1nnc(NC(=O)CSc2n[nH]c(-c3ccccc3)n2)s1 -0.77%
O=C(CC(C(=O)N1CCc2ccccc21)n1ccnc1)NCC1CCCO1 (stereo not given) 2.93%
COc1ccccc1N(C)S(=O)(=O)c1ccc(C(=O)OCC(=O)NCC(F)(F)F)cc1 21.8%
COc1ccc(OCCCC(=O)OCC(=O)NNC(=O)c2ccc([N+](=O)[O-])cc2)cc1 11.8%
COc1ccc2c(=O)c(N3C(=O)c4ccccc4C3=O)c(C)oc2c1 0.21%
COc1ccc(C)cc1NC(=O)Nc1ccc2c(c1)CCC2 -11.4%
COC(=O)c1ccc(COc2ccccc2/C=C(\C#N)C(=O)Nc2ccc(C)cc2)cc1 3.16%
COc1cc(/C=C(/C#N)C(=O)Nc2ccccc2)c(Br)cc1OCc1ccc(C(=O)O)cc1 12.2%
N#C/C(=C/c1ccc(O)c([N+](=O)[O-])c1)C(=O)Nc1ccccc1 6.93%
N#C/C(=C/c1ccc(C(=O)O)cc1)C(=O)Nc1ccccc1 2.52%
CCOC(=O)Cc1csc(NC(=O)CCCN2C(=O)c3ccccc3C2=O)n1 1.05%
Cc1[nH]c2ccccc2c1C(Nc1nccs1)c1ccncc1 (stereo not given) 0.2%
CCOc1ccc(NC(=O)CCn2c(=O)[nH]c3ccsc3c2=O)cc1 9.67%
Cc1ccc(S(=O)(=O)N(C)C)cc1NC(=O)CSc1nc2ccccc2c(=O)n1CC1CCCO1 (stereo not given) 23.7%
O=C(Nc1ncccn1)C1=C(O)c2ccccc2S(=O)(=O)N1Cc1ccccc1 2.54%
Cc1cc(Cl)c(S(=O)(=O)NC2CCCCC2)cc1OCC(=O)Nc1nncs1 1.03%
Cc1ccccc1NC(=O)CCNS(=O)(=O)c1ccc2c(c1)CCC(=O)N2 5.35%
Cc1ccc(NC(=O)CCNS(=O)(=O)c2ccc3c(c2)CCC(=O)N3)c(Br)c1 3.77%
CC(C)(C)n1nc2c(c1NC(=O)Cc1cccc3ccccc13)CS(=O)(=O)C2 2.22%
Brc1cccc(Cn2c(-c3cncs3)nc3ccccc32)c1 12%
CC(=O)c1cccc(NC(=O)COC(=O)COc2ccccc2C)c1 2.51%
